Source: PubChem BioAssay (several laboratories)
CFTR F508del cor – correctors of CFTR F508del function in bronchial epithelial cells; activity (quench increase), % at 7.58 µM; hit rate 0.36% among 350,000; CFBE cells, YFP halide quenching; stimulated with forskolin plus potentiator P3; % fluorescence drop versus neutral controls;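 active means mean added fluorescence quench of at least 8% versus neutral control, with both replicates also reaching 8%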;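 further: cells transiently co-express mutant CFTR-F508del with the halide-sensitive YFP; corrector assay measuring rescue of mutant channel to the surface after 24 h compound exposure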
PAX8 inh HTS – inhibitors of PAX8 transcriptional activity in RMG-I cells | RMG-I TPO-luciferase reporter, SteadyGlo, 24 h | inhibition, % at 12.6 µM | hit rate 1.2% among 360,000;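 active means mean replicate inhibition at least 60% with every replicate also reaching 60%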;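 further: luciferase light reporting Pax8 driven TPO promoter activity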
HIV Env fusion – inhibitors of HIV Env-mediated cell fusion; HeLa-JRFL Env/CEM21 cell fusion, luciferase; inhibition, % at 12.3 µM; hit rate 1.1% among 360,000; AID 651610;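 active means mean replicate inhibition score of at least 50 and every replicate individually at or above 50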
GAA850 FXN act – increases GAA850 frataxin promoter reporter activity; HEK293 lucGAA850 FXN promoter luciferase reporter, 24 h; percent of 10 µM SAHA response; activation, % at 6 µM; hit rate 0.56% among 360,000; AID 540364;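 active means activation above the average of all compounds screened plus 3 SD, cutoff fixed separately per campaign, cut at about 7.5% in these data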
EWS-Fli inh – inhibitors of EWS/Fli oncoprotein transcriptional activity. inhibition, % at 12.6 µM. hit rate 0.67% among 350,000. AID 651661. A673 NR0B1-luciferase reporter, viability-normalised;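 active means mean inhibition of at least 50% after viability correction, with every replicate also passing that limit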;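 further: firefly luciferase signal divided by Alamar Blue viability fluorescence both relative to DMSO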
Hits are given with their value; – = inactive; · = not tested or not shown. Sampled rows, rich in hits. Any-hit rate of the full collection: about 2.5%.

SMILES | CFTR F508del cor | PAX8 inh HTS | HIV Env fusion | GAA850 FXN act | EWS-Fli inh
O=[N+]([O-])c1ccc(Nc2ccc(N3CCOCC3)cc2)c([N+](=O)[O-])c1 | – | 90 | – | – | –
COc1cccc(CNC(=O)[C@H]2[C@H](CO)[C@H]3Cn4c(cccc4=O)[C@@H]2N3C(=O)C2CCC2)c1 | – | · | · | · | –
O=C(CCCOc1ccc(Cl)cc1Cl)Nc1cc(S(=O)(=O)N2CCOCC2)ccc1N1CCOCC1 | – | – | 79 | – | –
CC(C)N(Cc1ccccc1)S(=O)(=O)c1ccc(F)cc1 | – | – | – | – | –
CCNC(=O)C[C@H]1CC[C@@H]2[C@H](COc3ccc(NC(=O)c4cccc(C(F)(F)F)c4)cc3C(=O)N2C)O1 | – | – | – | · | –
O=C(CCN1CCCCC1)N1CCc2c([nH]c3ccccc23)C1c1cccnc1 (stereo not drawn) | 8.9 | – | – | – | –
C[C@H](O)C#Cc1cnc2c(c1)C(=O)N([C@@H](C)CO)C[C@@H](C)[C@@H](CN(C)C(=O)c1ccccc1F)O2 | – | · | – | · | –
O=C(NC[C@H]1[C@H](c2ccccc2)[C@H](CO)N1CC1CCCC1)c1ccccc1 | – | – | · | · | –
CCOC(=O)Nc1ccc2c(c1)N(C(=O)CCN(CC)CC)c1ccccc1S2=O (stereo not drawn) | – | 108.6 | – | – | –
O=C(NCc1nc2ccccc2[nH]1)C1=C[C@@H](c2coc3ccccc3c2=O)C[C@@H](OCCCCO)O1 | – | – | – | · | –
Cc1noc(C)c1NC(=O)Nc1cccc2c1O[C@H](CN(C)S(C)(=O)=O)[C@H](C)CN([C@@H](C)CO)C2=O | – | · | – | · | –
COc1ccc(Nc2nc3cc(-c4sccc4C)sc3c(=O)n2C)cc1OC | 9.6 | – | – | – | –
COCc1cc(C)nc2sc(C(=O)Nc3ccc(OC)cc3)c(N)c12 | – | – | – | – | –
C=CC[C@@H](CC(=O)N(CCO)Cc1ccccc1)C(=O)NC[C@H](OC(=O)[C@@H](CC=C)Cc1ccc(F)cc1)c1ccccc1 | – | 83.6 | – | – | –
COc1cc(-c2cnc3c(NC=O)cc(-c4cccc(C(F)(F)F)c4)cn23)cc(OC)c1OC | 8.7 | – | – | – | –
Cc1oc(-c2ccc(Cl)cc2)nc1CSCC(=O)NC1CCN(Cc2ccccc2)CC1 | – | – | – | – | –
COc1ccc2[nH]c(C(=O)N/N=C/c3ccccc3OC)cc2c1 | – | – | – | – | –
CCOc1ccc(C2CC(c3ccccc3C)n3nc(N)nc3N2)cc1 (stereo not drawn) | – | – | 65 | – | –
C[C@@H]1CN([C@@H](C)CO)C(=O)c2cc(C#CC3CCCCC3)cnc2O[C@@H]1CN(C)S(=O)(=O)c1ccccc1 | – | · | – | · | –
O=S(=O)(c1ccccc1F)N1CC[C@@H]2[C@H](CO)Nc3ccc(C4=CCCCC4)cc3[C@@H]21 | – | 89.5 | · | · | –
CC(NC(=O)c1cc(S(=O)(=O)N2CCOCC2)ccc1F)c1ccc(-n2ccnc2)cc1 (stereo not drawn) | 11 | – | – | – | –
COC(=O)c1ccc2nc(-c3ccc4c(c3)OCO4)cn2c1 | – | – | – | – | –
Cc1ccc(S(=O)(=O)N(C)C[C@@H]2Oc3c(NC(=O)Nc4cccc5ccccc45)cccc3C(=O)N([C@@H](C)CO)C[C@H]2C)cc1 | – | · | · | · | –
COc1ccccc1CN1C(=O)CN(C2CCCCCC2)C(=O)C1c1ccc(F)cc1 (stereo not drawn) | · | · | 82 | – | ·
O=C(NC1CCCCC1)C(c1ccc2ncccc2c1)N(Cc1cccs1)C(=O)c1cccs1 (stereo not drawn) | · | · | · | – | ·
SMILES | CFTR F508del cor | PAX8 inh HTS | HIV Env fusion | GAA850 FXN act | EWS-Fli inh
COCCn1c(C)cc(C(=O)CSc2n[nH]c(N)n2)c1C | · | – | – | – | ·
COc1ccc(-c2ccc3c(c2)[C@H]2[C@H](CCN2S(=O)(=O)c2ccc(F)cc2)[C@H](CO)N3C)cc1 | – | 94 | · | · | –
COc1ccc(S(=O)(=O)N2CCOCC2)cc1NC(=O)CCCOc1ccc(Cl)cc1C | – | – | – | – | –
Cc1cc(NC(=O)CS(=O)(=O)c2cn(Cc3ccc(F)cc3)c3ccccc23)no1 | – | – | 79 | – | –
CNC[C@H]1Oc2ccc(NC(=O)CCN3CCOCC3)cc2CC(=O)N([C@@H](C)CO)C[C@@H]1C | – | – | – | · | –
COc1ccccc1S(=O)(=O)Cc1ccc(C(=O)N2CCN(c3cccc(Cl)c3)CC2)o1 | · | · | 98 | – | ·
C[C@H](CO)N1C[C@H](C)[C@@H](CN(C)C(=O)Nc2ccc(F)cc2)OCCCC[C@H](C)Oc2ccc(NC(=O)Nc3ccc(C(F)(F)F)cc3)cc2C1=O | – | – | – | · | –
CN(C)c1ncnc2c1nnn2C1OC(CO)C(O)C1O (stereo not drawn) | – | 91 | – | – | –
CO[C@H]1CN(C)C(=O)c2ccc(NC(=O)Cc3ccccc3)cc2OC[C@H](C)N(C)C[C@@H]1C | – | · | · | · | ·
O=C(Nc1ccc(Cl)cc1)Nc1cccc(C(=O)O)c1 | – | 86 | 71 | – | 82
